# Laboratory results: ChEMBL document CHEMBL4513216, “Probing the Open Global Health Chemical Diversity Library for Multistage-Active Starting Points for Next-Generation Antimalarials” (ACS Infect Dis, 2020)
# Among all 69,000 compounds or so, about 8,600 (12%) showed an effect of 50% or more. Many of the other results were omitted from the sample, so strong results are more common in it than they were.
# System: Plasmodium berghei
# Experiment: Screen against P. berghei liver stage (PbLuc), transformed with Luciferase, at 10uM
# Assay type: functional, HepG2
# Settings: tested at 10 uM
row,SMILES,INHIBITION
1,N#Cc1ccsc1N1CCC(Sc2ncc[nH]2)C1=O (stereo unspecified),27.6%
2,Cc1cnc(CN(C)C2CCN(Cc3nc4ccccc4s3)C2)o1 (stereo unspecified),15.3%
3,CCn1c(C2CCNCC2)nn(CCn2ccc(C)n2)c1=O,21.1%
4,Cc1[nH]c2ccccc2c1-c1ccnc(NC[C@H](O)CO)n1,27.8%
5,Cc1nc(N)nc(C)c1CC(=O)NCc1ccc2nonc2c1,61.2%
6,O=C1CCC(C(=O)Nc2cnn(-c3ccccc3Cl)c2)N1 (stereo unspecified),19.7%
7,CC1CCCN(CCCNC(=O)c2ccc(N(C)S(C)(=O)=O)cc2Cl)C1 (stereo unspecified),53.7%
8,COCCN1CCC(CNC(=O)c2cc(Cl)c[nH]2)CC1,72.3%
9,O=C([C@@H]1COC[C@H]2CN(c3ccncn3)C[C@H]21)N1CCCCO1,-11.6%
10,CCN(CC)S(=O)(=O)NC1CCN(c2ccc(OC)cc2)CC1,12.8%
11,CCc1cnc(N2CC[C@@H]3CN(CCC(C)C)S(=O)(=O)[C@@H]3CC2)nc1,-23.7%
12,O=C(CCCN1C(=O)CCC1=O)NCC1(c2ccccc2)CCC1,-9.37%
13,OC1(Cn2ccc3ncccc32)CCN(Cc2cccnc2)CC1,35.2%
14,c1cncc(OCc2noc3c2CN(Cc2cccs2)CC3)c1,-26.5%
15,O=C(NC1CC(F)(F)C1)[C@]12COC[C@H]1CN(Cc1cccnc1)C2,29.4%
16,COc1c(CNCc2ccnc(N(C)C)c2)c(C(C)C)nn1C,9.47%

row,SMILES,INHIBITION
1,Cc1ccc(C(=O)N2[C@@H]3CC[C@H]2CC(=O)N(C)C3)c(=O)[nH]1,-1.85%
2,COCC(=O)NCCC(=O)N1CCN(S(=O)(=O)c2ccc(Br)cc2)CC1,68.4%
3,CC(C)(C)n1ncc2c1NC(=O)CSC2c1ccsc1 (stereo unspecified),-14.7%
4,c1ccc2sc(CN3CCOC(Cn4cncn4)C3)nc2c1 (stereo unspecified),85.9%
5,COCC1CN(Cc2cc(C)on2)Cc2cn(CC3CCCC3)nc21 (stereo unspecified),15.3%
6,CCCC(C)C(=O)N1CCC(n2cccc2C(=O)OC)CC1 (stereo unspecified),12.2%
7,COc1ncc(CN2CCC3(CCCN(CC4CCC4)C3)C2)cn1 (stereo unspecified),17.8%
8,N#Cc1ccc2c(c1)CN(C(=O)c1nc[nH]n1)C2c1cnco1 (stereo unspecified),64.5%
9,Cc1nc(Nc2ccc(Cl)cn2)sc1C(=O)NC(C)C,-86.5%
10,c1cnc(N2CCCC(c3cncc(-n4ccnc4)n3)C2)nc1 (stereo unspecified),15.9%
11,O=C1[C@@H]2CCN(Cc3ccoc3)C[C@@H]2OCCN1Cc1cccnc1,12.5%
12,CC(C)c1nc(C(=O)N2C[C@@H]3CC[C@H]2CN(C2CCOCC2)C3)cs1,44.8%
13,CC(O)(CNC(=O)NCCc1ccc2c(c1)CCO2)c1ccsc1 (stereo unspecified),30.8%
14,O=C1OCCC1N1CCN(c2cnccn2)CC1 (stereo unspecified),3.69%
15,CC(C)(C)OC(=O)N1CCCN1C(=O)c1cccc(F)c1F,31.9%
